# For part of these data: Potency and affinity values are given separately. The source made the active and inactive calls. Entries that show only a call come without a potency. Unless noted, the rule behind the calls is not given here.
# Legend:
# [1] = target: Cell division control protein 42 homolog (Homo sapiens) (UniProt P60953); test: inhibition of fluorescent GTP binding to constitutively active Cdc42 – biochemical, multiplex bead flow cytometry, Bodipy-FL-GTP, dose response (AID 1333;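 active = fitted half-maximal concentration within the tested dose range, moderate curve steepness, a statistically real signal drop, and little compound fluorescence or tag-binding interference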)
# [2] = target: Cell division control protein 42 homolog (Homo sapiens) (UniProt P60953); test: inhibition of fluorescent GTP binding to wildtype Cdc42 – biochemical, multiplex bead flow cytometry, Bodipy-FL-GTP, dose response (AID 1334;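 active = fitted half-maximal concentration within the tested range, moderate curve steepness, significant signal drop, and little compound fluorescence or bead-linkage interference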); conditions: bead-based flow cytometry, Bodipy-FL-GTP binding to GST-Cdc42; at 100 µM (top of the series) unless noted
# [3] = target: GTPase HRas (Homo sapiens) (UniProt P01112); test: Ras wt fluorescent GTP loading blockade – biochemical, wildtype, multiplex bead flow cytometry, dose response (AID 1335;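 active = fitted half-maximal concentration within 10 nM to 100 µM, steepness 0.5 to 2, significant signal drop, low assay interference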); conditions: bead-based flow cytometry, Bodipy-GTP binding to GST-Ras; at 100 µM (top of the series) unless noted
# [4] = system: Ras-related protein Rab-7a (dog), GTP binding; test: blockers of fluorescent GTP binding to Rab7 – biochemical, wildtype, multiplex bead flow cytometry, dose response (AID 1336)
# [5] = target: Ras-related C3 botulinum toxin substrate 1 (Homo sapiens) (UniProt P63000); test: inhibition of wildtype Rac1 nucleotide loading – biochemical, multiplex bead flow cytometry, dose response (AID 1340;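 active = dose curve with midpoint inside tested range, moderate steepness, plateau gap beyond fit error, low compound glow and bead-link interference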); conditions: GST-Rac1 beads, Bodipy-FL-GTP binding; at 100 µM (top of the series) unless noted
# [6] = target: GTPase HRas (Homo sapiens) (UniProt P01112); test: blockade of GTP loading onto mutant Ras – biochemical, activated mutant, multiplex bead flow cytometry, dose response (AID 1341;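 active = dose-response curve with midpoint inside the tested range, moderate steepness, significant amplitude and little compound fluorescence or bead-attachment interference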;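 note: GST-tagged constitutively activated Ras mutant immobilized on beads and multiplexed with other GTPases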)
# GTPase HRas (Homo sapiens), sequence (P01112 whole entry, looked up): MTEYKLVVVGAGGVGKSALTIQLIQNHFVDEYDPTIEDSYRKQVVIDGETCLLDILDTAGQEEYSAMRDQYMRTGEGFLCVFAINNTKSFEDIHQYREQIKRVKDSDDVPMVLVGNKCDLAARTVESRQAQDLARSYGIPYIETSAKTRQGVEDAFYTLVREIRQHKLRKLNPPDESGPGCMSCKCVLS
# Cell division control protein 42 homolog (Homo sapiens), sequence (P60953 whole entry, looked up): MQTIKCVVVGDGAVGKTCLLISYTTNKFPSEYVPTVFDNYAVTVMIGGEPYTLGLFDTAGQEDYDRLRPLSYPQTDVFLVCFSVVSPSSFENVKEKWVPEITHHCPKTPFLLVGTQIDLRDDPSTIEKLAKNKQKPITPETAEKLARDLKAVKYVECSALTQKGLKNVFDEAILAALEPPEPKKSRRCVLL
SMILES,outcome [1],"fluorescence, percent of control (lower = inhibition) [2] [%]","GTP binding, percent of control [3] [%]",outcome [4],"GTP binding signal, raw median fluorescence (lower = inhibition) (MCF (arbitrary fluorescence units)) [5]",outcome [6]
C/C(=N\Nc1cc(C)nc(-c2ccccc2)n1)c1cccc([N+](=O)[O-])c1,inactive,33.6,77.8,inactive,193,inactive
C=CCc1ccc(OCc2ccc(C(=O)O)o2)c(OC)c1,inactive,58.9,86.5,inactive,31.4,inactive
CCc1ccc(OCc2ccc(C(=O)O)o2)cc1,inactive,60.7,90.3,inactive,35.2,inactive
O=C(O)c1cccnc1SCc1ccccc1Cl,inactive,103,119,inactive,88.1,inactive
Cc1c(Cl)cccc1NS(=O)(=O)c1ccc2c(c1)C1C=CCC1C(c1ccc(C(=O)O)cc1)N2 (stereo not given),inactive,22.3,72.9,inactive,222,inactive
O=C(C[n+]1cccc(CNC(=O)c2ccc(OC(F)F)cc2)c1)Nc1ccccc1Cl,inactive,51.9,60.5,inactive,203,inactive
CCCCn1c(O)c(/C=C/C=C/C=Nc2ccccc2)sc1=S,inactive,29.8,68.3,inactive,216,inactive
Cc1ccc(C)c(CSc2ncccc2C(=O)O)c1,inactive,64.5,73.7,inactive,222,inactive
Cc1ccc(C2C(C#N)C(C#N)N3CCCN23)cc1 (stereo not given),inactive,99.2,156,inactive,200,inactive
COc1cc2[nH]c(=S)nc(NCCc3ccc(C)cc3)c2cc1OC,inactive,26.6,59.9,inactive,125,inactive
O=c1cc(N2CCc3ccccc3C2)[nH]c(=O)n1-c1ccc(Cl)cc1,inactive,43.6,92.9,inactive,267,inactive
COc1ccc(Nc2ccccc2C(=O)O)cc1,inactive,45.2,92.5,inactive,262,inactive
O=C(CSc1ccc2nnc(-c3cccc(F)c3)n2n1)N1CCCc2ccccc21,inactive,37.7,83,inactive,209,inactive
Cc1ccc(/C=N/NC(=O)C2CCN(Cc3ccc(F)cc3Cl)CC2)o1,inactive,39,82.7,inactive,241,inactive
Clc1ccc(Cn2ncc3c(N4CCOCC4)ncnc32)cc1,inactive,50.5,66.4,inactive,209,inactive
CC1=NC(=O)C(N=Nc2ccccc2C(=O)O)N1c1ccccc1 (stereo not given),inactive,28.8,69.9,inactive,180,inactive
CC(C)(C)c1ccc(OCCn2cc(C(=O)O)c3ccccc32)cc1,inactive,57.9,82.9,inactive,30.4,inactive
COC(=O)c1cccc(Nc2cc(C)nc(-c3ccccc3O)n2)c1,inactive,43.1,54.2,inactive,148,inactive
Cc1cc(C)n2ncc(C(=O)O)c2n1,inactive,35.6,84,inactive,266,inactive
CC(=O)Nc1cccc(C#CC(=O)c2ccc([N+](=O)[O-])cc2)c1,inactive,39.8,178,inactive,104,inactive

SMILES,outcome [1],"fluorescence, percent of control (lower = inhibition) [2] [%]","GTP binding, percent of control [3] [%]",outcome [4],"GTP binding signal, raw median fluorescence (lower = inhibition) (MCF (arbitrary fluorescence units)) [5]",outcome [6]
Cc1ccccc1OCCn1cc(C(=O)O)c2c(C)cccc21,inactive,53,176,inactive,55.6,inactive
COc1ccc(NC(=O)c2cc3nc(-c4ccccc4)cc(C)n3n2)cc1OC,inactive,33.2,76.8,inactive,218,inactive
OC(CNCCC1C=Nc2ccccc21)Cn1c2ccc(Cl)cc2c2cc(Cl)ccc21 (stereo not given),inactive,60.4,67.9,inactive,386,inactive
Cc1cc(NS(=O)(=O)c2ccc(NC(=O)c3cc4c(=O)n5ccccc5nc4s3)cc2)nc(C)n1,inactive,31.9,77.5,inactive,166,inactive
Cc1cc2nc3c(=O)n(C4CCCCC4)c(=O)[nH]c3nc2cc1N,inactive,42.7,53.2,inactive,146,inactive
Cc1ccc(-c2ccc(/C=C(\C#N)C(=O)Nc3cc(C)nn3-c3ccccc3)o2)cc1,inactive,226,182,inactive,498,inactive
Cc1n[nH]c(=S)c2nn(-c3cccc(Cl)c3)c(C)c12,inactive,55.8,71.1,inactive,217,inactive
Cc1ccccc1OCCn1cc(C(=O)O)c2cccc(C)c21,inactive,53.7,200,inactive,53.4,inactive
O=C(Cn1cnc2cc([N+](=O)[O-])ccc2c1=O)NCCc1ccc(Cl)cc1,inactive,36.8,85.2,inactive,244,inactive
COc1cc(NS(=O)(=O)c2ccc(NC(=O)/C=C/c3cccc([N+](=O)[O-])c3)cc2)ncn1,inactive,29.8,77.7,inactive,191,inactive
O=C(C#Cc1cccc(O)c1)c1ccc([N+](=O)[O-])cc1,inactive,71.6,196,inactive,138,inactive
CCOC(=O)CNC(=O)c1cccnc1SCCc1ccccc1,inactive,46.7,125,inactive,65,inactive
Oc1c(C=Nc2ccccc2)sc(=S)n1Cc1ccccc1,inactive,34.6,75.7,inactive,232,inactive
CCOc1ccccc1C1C(C(=O)OC)=C(N)OC2=C1C(=O)CCC2 (stereo not given),inactive,90,149,inactive,184,inactive
O=S(=O)(CC(CN1CCOCC1)N1CCOCC1)c1ccccc1 (stereo not given),inactive,43.3,92.1,inactive,310,inactive
O=C(O)c1cccnc1SCc1cccc(F)c1,inactive,78.4,92.9,inactive,52.6,inactive
O=S(=O)(Nc1cccc(-c2cn3cccnc3n2)c1)c1ccc(F)cc1,inactive,36.5,46,inactive,0,inactive
COc1ccc(-c2nnc(S/C(=C/c3ccc(Cl)cc3)C(=O)O)o2)cc1,inactive,35.8,81.6,inactive,218,inactive
O=C(O)c1ccccc1NCc1c(Cl)cccc1Cl,inactive,59.4,87.4,inactive,30.2,inactive
CCOC(=O)N1CCN(/C=C(\C#N)c2nc3ccccc3s2)CC1,inactive,80.8,92.3,inactive,240,inactive

SMILES,outcome [1],"fluorescence, percent of control (lower = inhibition) [2] [%]","GTP binding, percent of control [3] [%]",outcome [4],"GTP binding signal, raw median fluorescence (lower = inhibition) (MCF (arbitrary fluorescence units)) [5]",outcome [6]
C=CCNc1nc(=S)[nH]c2cc(OC)c(OC)cc12,inactive,31.2,69.1,inactive,148,inactive
CCOC(=O)c1c(C)[nH]c(C)c1C(=O)COc1ncnc2cc([N+](=O)[O-])ccc12,inactive,33.9,76.2,inactive,186,inactive
COC(=O)c1ccc(COc2ccccc2/C=N/Nc2cccc(C(=O)O)c2)cc1,inactive,52.1,100,inactive,274,inactive
Nc1c(S(=O)(=O)c2ccccc2)c2nc3ccccc3nc2n1/N=C/c1cccc(O)c1,inactive,91.2,81.1,inactive,105,inactive
Cn1c(O)c(C2=c3ccccc3=NC2=O)[nH]c1=S,inactive,37.9,83.1,inactive,214,inactive
Cc1nnc(-n2ncc(C#N)c2N)c2nn(-c3cccc(Cl)c3)c(C)c12,inactive,62.8,76.8,inactive,198,inactive
Cn1nc([N+](=O)[O-])c(C(C#N)c2ccccn2)c(Cl)c1=O (stereo not given),inactive,24,74.7,inactive,201,inactive
CCCc1cc(N2CCN(C(=O)c3ccco3)CC2)n2c(nc3ccccc32)c1C#N,inactive,34.7,79,inactive,240,inactive
COc1ccc(-c2cc(-c3ccc(O)cc3)nc(N)c2C#N)cc1OC,inactive,32.2,77.1,inactive,184,inactive
O=C(CSc1ccc2nnc(-c3ccccn3)n2n1)Nc1nccs1,inactive,28.8,61.7,inactive,124,inactive
Cc1cc(C)n(Cc2n[nH]c(=S)n2Cc2ccccc2)n1,inactive,106,189,inactive,198,inactive
CCOc1cc(/C=N/NC(=O)CSc2cccc3cccnc23)ccc1O,inactive,35.6,78.2,inactive,188,inactive
O=C(O)c1ccc2c3c(cccc13)C(=O)N(OS(=O)(=O)c1ccccc1)C2=O,inactive,33.5,78.2,inactive,191,inactive
O=C(O)c1cccnc1SCc1cccc(Cl)c1,inactive,102,117,inactive,79.9,inactive
CCOC(=O)/C=C1\SCC(=O)N1CCOc1cccc(Br)c1,inactive,94.9,164,inactive,185,inactive
O=C(/C=C/c1ccccc1)NC(NC(=S)Nc1ccc(C(=O)O)cc1)C(Cl)(Cl)Cl (stereo not given),inactive,35.2,78.3,inactive,178,inactive
COc1cc2[nH]c(=S)nc(NCCCOC(C)C)c2cc1OC,inactive,38.7,50.6,inactive,116,inactive
Cc1ccc2nc(CSc3nc(C)cc(C)c3C#N)[nH]c2c1,inactive,35.3,77.6,inactive,242,inactive
O=C(O)c1cccnc1Oc1ccc2c(c1)OCO2,inactive,76.8,92,inactive,55.2,inactive
CCC1CCCCN1S(=O)(=O)c1ccc(NC(=O)CSc2ncccc2C(=O)O)cc1 (stereo not given),inactive,43.1,57.5,inactive,109,inactive

# Reference: PubChem BioAssay
